Compound activity deposited in PubChem by National Center for Advancing Translational Sciences (NCATS).
Sampled rows, rich in hits. Any-hit rate of the full collection: about 11%.
HttQ103 aggreg: qHTS Multiplex Assay to Identify Dual Action Probes in a Cell Model of Huntington: Aggregate Formation (GFP); PC12 HttQ103-GFP aggregates, Acumen cytometry, 40 h; Potency, µM (top dose mostly 46.1 µM), for the others: top-dose activity change, negative = inhibition, most hits filed as inhibitors; 220,000 compounds, 1.1% hits; active means well fitted curve in the direction sought with a large enough effect; inconclusive means small, poorly fitted or top-dose-only effect, or another doubt; inactive means no such curve, though single readings can be large; an effect the other way counts as inactive or inconclusive; further: potency means the concentration at half of the fitted maximal effect; on the % scale 0 is the no-effect control and ±100 the full control effect; nearly all actives have a fitted effect of over 60% in size
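Read-out: GFP aggregate count by laser scanning cytometer (488 nm excitation, 500-530 nm emission, 1–25 µm objects >6 SD above background). Cells: PC12, inducible HTTex1-Q103-GFP, 100 nM tebufenozide; compounds titrated.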
HPGD inh: qHTS Assay for Inhibitors of HPGD (15-Hydroxyprostaglandin Dehydrogenase); 15-hydroxyprostaglandin dehydrogenase [NAD(+)] (Homo sapiens), P15428; purified HPGD, NADH fluorescence kinetic, PGE2 substrate; Potency, µM, for the others: at the highest dose activity change, negative = inhibition, most hits filed as inhibitors; 150,000 compounds, 4.3% hits; AID 894, 2007; further: potency means the concentration at half of the fitted maximal effect; on the % scale 0 is the no-effect control and ±100 the full control effect
Target sequence (P15428 whole entry, looked up): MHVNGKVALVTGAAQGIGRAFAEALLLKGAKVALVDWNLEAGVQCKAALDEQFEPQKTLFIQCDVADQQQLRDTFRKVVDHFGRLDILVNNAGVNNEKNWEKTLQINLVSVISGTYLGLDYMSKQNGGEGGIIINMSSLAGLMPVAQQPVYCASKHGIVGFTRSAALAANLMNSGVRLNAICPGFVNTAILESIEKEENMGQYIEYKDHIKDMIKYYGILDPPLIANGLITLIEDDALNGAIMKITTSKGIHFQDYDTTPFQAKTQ
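NADH formation kinetics: reaction with 30 uM PGE2 and 1 mM NAD+ (final), 20 nM enzyme, Tris-HCl pH 8 with Tween 20, after 15 min compound preincubation at room temperature. Fluorescence change, last versus first of five reads.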
RGS12 GoLoco inh: qHTS Assay for Inhibitors of RGS12 GoLoco Motif Activity (Red Fluorophore) | Gai1:RGS12 GoLoco peptide FP, rhodamine, 10 min | Guanine nucleotide-binding protein G(i) subunit alpha-1 (Homo sapiens), P63096 | Potency, µM (doses to about 61.6 µM), for the others: at the top dose activity, negative = inhibition, usual class: inhibitors | AID 880, 2007 | 230,000 compounds, 0.44% hits; active means well fitted inhibition curve with a large enough effect, not every such curve was filed as active; inactive means no such curve, though single readings can be large or run the other way; further: potency means the concentration at half of the fitted maximal effect; on the % scale 0 is the no-effect control and ±100 the full control effect; nearly all actives have a fitted effect of over 30% in size
Target sequence (P63096 whole entry, looked up): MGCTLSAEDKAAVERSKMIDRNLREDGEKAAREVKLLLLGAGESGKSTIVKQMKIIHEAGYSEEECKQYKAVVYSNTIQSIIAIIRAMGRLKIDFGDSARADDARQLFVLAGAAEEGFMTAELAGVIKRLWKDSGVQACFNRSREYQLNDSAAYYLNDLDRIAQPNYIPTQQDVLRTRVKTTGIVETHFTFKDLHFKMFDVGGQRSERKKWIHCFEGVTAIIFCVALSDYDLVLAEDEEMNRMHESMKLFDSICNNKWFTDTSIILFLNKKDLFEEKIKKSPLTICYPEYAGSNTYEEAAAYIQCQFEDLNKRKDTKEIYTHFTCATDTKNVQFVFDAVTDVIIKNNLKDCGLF
HTT ATP protect: qHTS Multiplex Assay to Identify Dual Action Probes in a Cell Model of Huntington: Cytoprotection (ATP) | PC12 HTT-Q103 induced, cytoprotection, ATP luminescence, 40 h | 230,000 compounds, 0.14% hits | AID 1471, 2008 | Potency, µM (top dose mostly 56.4 µM), for the others: cytoprotection (ATP increase), actives largely listed as activators; active means well fitted curve in the direction sought with a large enough effect; inconclusive means small, poorly fitted or top-dose-only effect, or another doubt; inactive means no such curve, though single readings can be large; an effect the other way counts as inactive or inconclusive; further: potency means the concentration at half of the fitted maximal effect; % of control where 0% means no effect; nearly all actives have a fitted effect of over 45% in size
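Quantitative HTS on tebufenozide-induced (100 nM) PC12 cells expressing HTTQ103 exon 1–GFP; compounds tested as a concentration series; survival measured via cellular ATP.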
PNC inhibitor: High Content Assay for Compounds that inhibit the Assembly of the Perinucleolar Compartment; PC3M PTB-GFP, PNC prevalence imaging, 16 h; active compounds read low; activity change (PNC), negative = inhibition, % at 10 µM; 140,000 compounds, 3.1% hits; AID 2417, 2010;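 active means readout at or below -70, meaning at least 70% loss of cells showing the perinucleolar compartment, a nuclear body marking cancer cells; inconclusive means readout between -30 and a set limit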;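 further: plate controls were DMSO wells for no effect and camptothecin positive control wells for full effect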
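PC3M cells stably expressing PTB-GFP, 750–1000 cells/well, treated 16 h at 37 °C with compound (23 nl of library stock), in duplicate. After paraformaldehyde fixation and Hoechst stain, imaged at 20x; PNC prevalence scored by image analysis.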
ALDH1A1 inh: qHTS Assay for Inhibitors of Aldehyde Dehydrogenase 1 (ALDH1A1); AID 1030, 2008; Purified ALDH1A1, NADH fluorescence, propionaldehyde substrate; 220,000 compounds, 7.3% hits; Aldehyde dehydrogenase 1A1 (Homo sapiens), P00352; Potency, µM (top dose mostly 75.3 µM), without a hit: top-dose activity, negative = inhibition, actives largely listed as inhibitors;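 further: potency means the concentration at half of the fitted maximal effect; plate controls were no enzyme wells and a reference inhibitor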
The depositor's hits bear a star; ? = inconclusive; · = no result given; ! = not confirmed by another sample; [ ] = dose if it differs, or a comment. Unless noted, the call rests on the fitted dose curve; in most records, active means well fitted inhibition curve with a large enough effect (not every such curve was filed as active); inconclusive means small, poorly fitted or top-dose-only effect, or another doubt; inactive means no such curve, though single readings can be large or run the other way.

SMILES	HttQ103 aggreg	HPGD inh	RGS12 GoLoco inh	HTT ATP protect	PNC inhibitor	ALDH1A1 inh
S=c1nc(-c2sccc2OCc2ccc(Cl)cc2Cl)[nH][nH]1	9.9%	·	13.9%	32.3%[10 µM]	·	-2.4%
NC(=O)c1cc(-c2ccccc2)nc(N2CCOCC2)n1	?	-6.1%	0.9%	2.3%[10 µM]	-13.9	0.3%
Cc1ccccc1-n1nnnc1SCC(=O)NCC1CCCO1 (configuration not stated)	-1.6%	·	2.1%	7.8%[10 µM]	·	5.62µM*
Cc1c(Cl)cccc1NC(=S)/C(=C(\[O-])c1ccc(Cl)s1)[n+]1ccccc1	13.4%	?	-16.5%	-19.5%[10 µM]	?	9.4%
Cc1cc(C)nc(SCCS(=O)Cc2ccc(Cl)cc2)n1 (configuration not stated)	5.5%	-7.4%	9.5%	-6.1%[10 µM]	-110.0*	?
CCN1CCN(c2ccc([N+](=O)[O-])c(Sc3nc4ccccc4[nH]3)c2)CC1	-12.1%	·	·	4.8%[10 µM]	?	3.1%
Cc1noc(C)c1C(=O)Nc1sc2c(c1C(N)=O)CCCCC2	5.2%	?	-6.7%	-22.5%[0.074 µM]	?	7.94µM*
CN(C)c1ccc(/C=C/C(O)=C2/C(=O)N(C)C3(C)CC2c2ccccc2O3)cc1 (configuration not stated)	31.4%	-18.2%	1.9%	-3.3%[10 µM]	-28.7	20µM*
COC(=O)c1ccc(Oc2c(C)oc3cc(OCc4cnn(-c5ccccc5)c4)ccc3c2=O)cc1	-9.0%	-19.7%	10.2%	10.6%[10 µM]	30.1	-10.7%
O=C(COc1cccc(Br)c1)N/N=C1\CCCc2ccccc21	10.2%	·	4.7%	-9.5%	·	-1.5%
CCOC(=O)C1CCN(C(=O)CSc2ccc(Br)cc2)CC1	7.3%[9.22 µM]	·	5.6%	-32.4%	·	31.6µM*
CC(=O)N1C2(C=CC1(C)C(=O)NCc1cc(F)cc(C(F)(F)F)c1)CCCCC2 (configuration not stated)	·	-14.2%	2.3%	-103.0%	·	-6.6%
Cc1ccc(NC(=O)Nc2ccccc2)cc1[N+](=O)[O-]	4.1%	-19.6%	5.2%	-16.1%[10 µM]	?	-14.5%
COC(=O)c1c(NC(=O)CN2CCN(c3ccccc3Cl)CC2)sc(C)c1C	-13.5%	-23.4%	8.7%	-3.6%[10 µM]	15.0	3.55µM*
CCOc1cccc(N2C(=O)CC(N(CCc3ccc(OC)c(OC)c3)C(=O)CC)C2=O)c1 (configuration not stated)	3.6%	-2.3%	3.4%	-5.1%[1.9 µM]	?	-0.2%
COCCN1C(=O)/C(=C/c2ccc(OCc3ccc(C(=O)O)cc3)c(OC)c2)SC1=Nc1ccccc1	?	-8.3%	4.9%	·	39.3	1.12µM*
COCC(=O)N1CCC2(CC1)CN(c1ccncc1)C2	·	-5.2%	2.4%	3.7%	·	0.5%
NNC(=O)c1ccc(N2CCc3ccccc32)c([N+](=O)[O-])c1	-8.7%	·	6.5%	14.7%[10 µM]	·	1.58µM*
CC(=O)c1cc2c(cc1NS(=O)(=O)c1ccc(F)cc1)OCO2	-13.1%[9.22 µM]	·	5.9%	1.4%[10 µM]	·	15.6%
CN(C)c1ccc(/C=C2/C(=O)N(c3ccc([N+](=O)[O-])cc3)N=C2N2CCOCC2)cc1	13.7%	-10.0%	2.7%	18.3%	36.9	1.26µM*
C#C[C@]1(OC(C)=O)CC[C@H]2[C@@H]3CCC4=CC(=O)CC[C@@H]4[C@H]3CC[C@@]21C	·	-6.4%	4.5%	-115.8%	·	6.2%
O=C(COC(=O)c1ccc(S(=O)(=O)NCc2ccco2)cc1)Nc1ccccc1OC(F)F	2.5%	-18.9%	-7.6%	-13.7%[10 µM]	-101.4*	2.0%
COc1ccc(NC(=O)C2CCC(CNS(=O)(=O)c3cccs3)CC2)cc1 (configuration not stated)	3.8%	·	-6.1%	-29.0%	·	?
Cc1cccc(C(=O)Nc2ccc(O)c3c(=O)cc(-c4ccccc4Cl)oc23)c1	-18.8%	-10.4%	1.2%	·	60.3	1.0%
CCOc1ccc2nc(SC3CC(=O)N(c4ccc(OC)cc4)C3=O)sc2c1 (configuration not stated)	?	-27.3%	14.5%	-110.7%	51.3	15.8µM*
SMILES	HttQ103 aggreg	HPGD inh	RGS12 GoLoco inh	HTT ATP protect	PNC inhibitor	ALDH1A1 inh
Cc1ccc(NC(=O)CNc2ccccc2CN(C)C2CCCCC2)cc1	-9.8%	·	4.4%	-30.3%	·	20µM*
COc1ccc(C(=O)/C=C/Nc2ccc([N+](=O)[O-])cc2)cc1	17.7%	-19.5%	-1.5%	·	79.9	39.8µM*
Cc1ccccc1C(=O)Nc1ccc2c(c1)OCO2	-5.4%	17.8µM*	3.0%	-98.2%	?	-5.5%
CC1=C(C(=O)Nc2ccccc2)C(c2ccco2)C(C#N)=C(SCc2ccccc2)N1 (configuration not stated)	-25.2%	?	5.4%	2.8%	?	?
COc1cc(CN2CCN(c3ccccc3F)CC2)c([N+](=O)[O-])cc1OC	-0.8%	7.1%	-3.9%	17.7%[0.074 µM]	?	28.2µM*
COC(=O)c1c(NC(C)=O)sc(C)c1C	-16.3%	·	25.7%	0.5%	·	8.9%
Cn1c(SCC(=O)N/N=C/c2ccc([N+](=O)[O-])s2)nnc1-c1ccc(Cl)cc1	-8.4%	-12.8%	-1.3%	-4.0%[10 µM]	?	?
CC(C)c1ccc(NCCC(=O)c2ccc(Br)cc2)cc1	-4.5%	-7.8%	6.1%	15.1%[10 µM]	?	3.98µM*
CC(C)CNC(=O)[C@H](Cc1ccccc1)NC(=O)c1ccco1	-12.3%	-6.6%	10.5%	6.1%	-11.0	39.8µM*
CC1CCCCN1C(=O)CSc1nnc(Cc2ccccc2)n1C (configuration not stated)	-4.8%	-14.3%	1.1%	3.5%[10 µM]	-100.0*	1.4%
Cc1c(C(=O)O)c(=S)sn1CCOc1ccccc1	-4.5%	17.8µM*	7.8%	1.0%	9.8	-7.9%
Cc1nc(C)c(C(=O)N/N=C/c2cn(C)c3ccccc23)s1	-12.5%	-10.9%	10.6%	?	-5.1	0.5%
COc1ccccc1-c1cc(C(=O)N/N=C/C=C/c2ccccc2[N+](=O)[O-])c2ccccc2n1	-10.0%	-2.1%	-5.4%	-6.5%	-0.1	-5.4%
CCn1cc(C(=O)N2CCN(c3ccc([N+](=O)[O-])cc3)CC2)c(=O)c2ccc(C)nc21	-21.4%	·	-4.2%	-13.4%	·	25.1µM*
Nc1nc(NS(=O)(=O)c2ccc(Cl)cc2)nn1-c1ccccc1	-3.2%[9.22 µM]	·	-0.5%	2.2%[10 µM]	·	·
CCCOc1ccc(C(=O)ON=C2CCN(C)CC2)cc1	13.2%	·	7.3%	11.4%	·	-11.4%
CC(C)c1nnc(N2C(=O)C(O)=C(C(=O)c3cccs3)C2c2ccccc2)s1 (configuration not stated)	10.2%	·	-32.6%	-11.8%	·	?
O=C(CN1CCCCCC1)Nc1ccccc1	4.7%	·	-17.9%	-15.9%	·	7.94µM*
CCn1nc(C)c(/C=N/NC(=O)c2ccc3c(c2)c(C)c(C)n3Cc2ccccc2)c1C	?	-25.0%	8.7%	-35.2%	-14.5	?
